Bioassay records: PubChem BioAssay, several laboratories
Hits are enriched below; roughly 2.6% of the tested compounds scored in any of these assays.
TLR4 MyD88 comp: inhibitors of human TLR4-MyD88 binding; HeLa CL3-4 TLR4/MyD88 BLA complementation, FRET ratio; inhibition, % at 8.4 µM; hit rate 0.18% among 200,000; AID 861; in the data active means inhibition above about 25%;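 further: 0% = vehicle and 100% = reference inhibitor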
Granule exo inh: lytic granule exocytosis inhibition. TALL-104 LAMP-1 surface exposure, flow cytometry; cells stimulated with thapsigargin and PMA. inhibition, % at 10 µM. AID 651702. hit rate 0.66% among 360,000;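 active means inhibition above about 55%, limit read from the data; inconclusive means no clear call, values can overlap the other calls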
NOD2-RIPK2 inh: inhibitors of human NOD2-RIPK2 interaction. inhibition, % at 4.98 µM. AID 624267. CHO BLA complementation NOD2-RIPK2, CCF4 ratio. hit rate 0.38% among 360,000; in the data active means inhibition above about 21%;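 further: 0% = vehicle only and 100% = reference blocker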
TLR9-MyD88 block: inhibitors of human TLR9-MyD88 binding | Q9NR96+Q99836 | CHO BLA complementation TLR9-MyD88, CCF4 FRET ratio | inhibition, % at 4.98 µM | hit rate 0.21% among 340,000 | AID 504734;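 active means inhibition above the mean over all tested compounds plus 3 SD, cut at about 21% in these data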;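 further: 0% = DMSO only wells and 100% = clavulanate BLA inhibitor control wells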
ABHD5-PLIN5 inh: inhibitors of human ABHD5-perilipin-5 interaction; Q00G26+Q8WTS1; Split G. princeps luciferase complementation, luminescence, 4 h; inhibition, % at 4 µM; hit rate 0.78% among 360,000;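 active means inhibition above the mean inhibition across every tested compound plus 3 SD, cut at about 22% in these data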;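 further: 0% = DMSO only wells and the 100% control is not disclosed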
PRMT1 inh: PRMT1 (human) inhibition, primary screen. Q99873. recombinant PRMT1, activity-based probe fluorescence polarization. inhibition, % at 2.79 µM. hit rate 1.3% among 370,000. AID 652257;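 active means inhibition above about 21% made by adding two undisclosed values, limit read from the data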
PRMT1 confirm: PRMT1 (human) inhibition, FP confirmation; inhibition, % at 2.79 µM; hit rate 42% among 3,300; AID 687036; shares compounds with PRMT1 inh; recombinant His-PRMT1, activity-based probe fluorescence polarization;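 active means mean inhibition across replicates above the hit cutoff derived for the earlier primary screen, cut at about 22% in these data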
Active calls of the source: *.

Screening CC1Cc2cc(S(=O)(=O)NCc3ccccc3)ccc2N1C(=O)C1CC1 (stereo not given) returned Granule exo inh -6, NOD2-RIPK2 inh -7, TLR9-MyD88 block -1, ABHD5-PLIN5 inh -6, PRMT1 inh 47* and PRMT1 confirm 3.
For CN(Cc1ccc2c(c1)CCCN2C)C(=O)[C@H]1O[C@@H](n2ccc(=O)[nH]c2=O)[C@H](O)[C@@H]1O the results were Granule exo inh -3, NOD2-RIPK2 inh -7, ABHD5-PLIN5 inh 6, PRMT1 inh 52* and PRMT1 confirm 7.
Screening O=c1ccnc(SCn2nnc3ccccc3c2=O)[nH]1 returned TLR4 MyD88 comp 7, Granule exo inh 0, NOD2-RIPK2 inh -11, TLR9-MyD88 block 0, ABHD5-PLIN5 inh -11, PRMT1 inh 44* and PRMT1 confirm 0.
Screening Nc1cccn2c(-c3ccc(Cl)cc3)cnc12 returned TLR4 MyD88 comp 1, Granule exo inh -3, NOD2-RIPK2 inh 5, TLR9-MyD88 block 3, ABHD5-PLIN5 inh 3, PRMT1 inh 42* and PRMT1 confirm -1.
`O=C(NCCCc1ccccc1)OC1CC2CC1[C@H]1CCCCN1[C@H]2Cc1ccccc1` (stereo not given in full) gave PRMT1 inh -1.
For CCOc1ccc2nc(NC(=O)C3CSC4(C)CCC(=O)N34)sc2c1 (stereo not given) the results were Granule exo inh -6, NOD2-RIPK2 inh 7, TLR9-MyD88 block -4, ABHD5-PLIN5 inh -5 and PRMT1 inh -2.
For CSc1ccc(/C=C(\C#N)C(=O)NC2CCCCC2C)cc1 (stereo not given) the results were TLR4 MyD88 comp -3, Granule exo inh 10, NOD2-RIPK2 inh 0, TLR9-MyD88 block 0, ABHD5-PLIN5 inh 19 and PRMT1 inh 0.
C[C@@H]1CN([C@@H](C)CO)C(=O)CCCn2cc(nn2)CO[C@H]1CN(C)C(=O)Nc1ccccc1F was read as PRMT1 inh 2.
`O=C(c1cnc(Cl)c(Cl)c1)N1CCC(Cc2ccccc2)CC1` gave TLR4 MyD88 comp -4, Granule exo inh -3, NOD2-RIPK2 inh -7, TLR9-MyD88 block 8, ABHD5-PLIN5 inh 4 and PRMT1 inh -1.
For O=C1c2ccccc2NC(c2ccccc2)N1Cc1ccccc1 (stereo not given) the results were Granule exo inh 16, NOD2-RIPK2 inh 1, TLR9-MyD88 block 3, ABHD5-PLIN5 inh 1 and PRMT1 inh 2.
Screening CN1C(=O)CC(N2CCC(c3nc4ccccc4s3)CC2)C1=O (stereo not given) returned TLR4 MyD88 comp 23, Granule exo inh 0, NOD2-RIPK2 inh 1, TLR9-MyD88 block 6, ABHD5-PLIN5 inh 2 and PRMT1 inh 3.
`CN1CC=C2C(C#N)=C(N)C(C#N)(C#N)C(Cc3ccccc3)C2C1` (stereo not given) gave TLR4 MyD88 comp -14, Granule exo inh 4, NOD2-RIPK2 inh 3, TLR9-MyD88 block 1, ABHD5-PLIN5 inh -4, PRMT1 inh 45* and PRMT1 confirm 11.
CC(=O)Nc1ccc(S(=O)(=O)N[C@@H](C)C(=O)N2CCN(c3ccccn3)CC2)cc1 was read as Granule exo inh 5, NOD2-RIPK2 inh 2, TLR9-MyD88 block 2, ABHD5-PLIN5 inh 0, PRMT1 inh 38* and PRMT1 confirm 23*.
`NC(=O)C1(N2CCCCC2)CCN(C(=S)Nc2ccc(S(N)(=O)=O)cc2)CC1` gave TLR4 MyD88 comp -10, Granule exo inh 1, NOD2-RIPK2 inh -1, TLR9-MyD88 block 2, ABHD5-PLIN5 inh -4, PRMT1 inh 27* and PRMT1 confirm 36*.
C[C@@H]1Cn2cnc(C(=O)N3CCN(C(=O)OC(C)(C)C)CC3)c2C(=O)N1 was read as PRMT1 inh 0.
`C=C(C)Cn1c(SCC(=O)NN=Cc2c(O)ccc3ccccc23)nnc1-c1ccc(Br)cc1` gave PRMT1 inh 1.
`COC(=O)N1C[C@H](OCCCOCc2ccccc2)[C@H]2C[C@@H]1c1ccccc1O2` gave PRMT1 inh -4.
`CCC(C)c1ccccc1NC(=O)c1cccc(-n2cnnn2)c1` (stereo not given) gave Granule exo inh -3, NOD2-RIPK2 inh -2, TLR9-MyD88 block 0, ABHD5-PLIN5 inh 5 and PRMT1 inh 2.
`COc1ccc(CCNC2CC(=O)N(CCc3ccccc3)C2=O)cc1OC` (stereo not given) gave TLR4 MyD88 comp 8, Granule exo inh -6, NOD2-RIPK2 inh 1, TLR9-MyD88 block 0, ABHD5-PLIN5 inh 2, PRMT1 inh 42* and PRMT1 confirm -2.
c1coc(C2Nc3ccccc3-c3nc4ccccc4n32)c1 (stereo not given) was read as TLR4 MyD88 comp 10, Granule exo inh 7, NOD2-RIPK2 inh 12, TLR9-MyD88 block 12, ABHD5-PLIN5 inh 5, PRMT1 inh 45* and PRMT1 confirm -1.
For O=C(CSc1nccc(=O)[nH]1)Nc1ccc(F)c(Cl)c1 the results were TLR4 MyD88 comp -5, Granule exo inh 5, NOD2-RIPK2 inh 3, TLR9-MyD88 block 4, ABHD5-PLIN5 inh -7, PRMT1 inh 42* and PRMT1 confirm 30*.
O=S(=O)(Nc1ccccc1F)c1cccc(NC(=S)NCCN2CCOCC2)c1 was read as Granule exo inh 8, NOD2-RIPK2 inh 0, TLR9-MyD88 block 6, ABHD5-PLIN5 inh 5, PRMT1 inh 73* and PRMT1 confirm 61*.
`Cc1ccc2nc3n(c(=O)c2c1)-c1ccccc1C(=O)NC3CC(C)C` (stereo not given) gave PRMT1 inh 0.
`CCC[C@H]1[C@@H](OC(=O)NCc2ccc(OC)cc2)CC[C@@]23CCCN2C(=O)CCC[C@@H]13` gave PRMT1 inh -8.
`Cc1cccc(C)c1NC(=O)COC(=O)c1c2c(nc3ccccc13)/C(=C\c1ccc3c(c1)OCO3)CCC2` gave TLR4 MyD88 comp 14, Granule exo inh 3, NOD2-RIPK2 inh 7, TLR9-MyD88 block 17, ABHD5-PLIN5 inh 5, PRMT1 inh 145* and PRMT1 confirm 5.
COC(=O)C1=C(C)N(Cc2ccccc2C(F)(F)F)C(=NCc2ccccc2C(F)(F)F)NC1c1cccc(F)c1 (stereo not given) was read as PRMT1 inh -2.
Screening Nc1[nH]c(C(=O)c2ccc(Br)cc2)c(-c2ccncc2)c1C(=O)NCCc1c[nH]c2ccccc12 returned PRMT1 inh 2.
CN1c2ccsc2C(O)=C(C(=S)Nc2ccc(F)c(Cl)c2)S1(=O)=O was read as TLR4 MyD88 comp -1, Granule exo inh -2, NOD2-RIPK2 inh -6, TLR9-MyD88 block -1, ABHD5-PLIN5 inh -30, PRMT1 inh 30* and PRMT1 confirm 21.
